PK Bst = modulators of Bacillus stearothermophilus pyruvate kinase; purified pyruvate kinase, luminescence ATP production; ribose 5-phosphate activator present at AC10; Potency, µM; hit rate 1.2% among 51,000; in the data active means potency below about 11 µM; inconclusive means mostly about 12 µM to 25 µM;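 the screen sought inhibitors and activators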;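 further: scaled between full activation by ribose 5 phosphate and full inhibition by luteolin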
15-hLO inh = inhibitors of human 15-lipoxygenase (ALOX15). P16050. purified 15hLO-1, xylenol orange hydroperoxide absorbance. Potency, µM (doses to about 57.1 µM), inactives show top-dose activity change, negative = inhibition, hits mostly inhibitors. hit rate 1.4% among 74,000; further: on the % scale 0 is the no-effect control and ±100 the full control effect; nearly all actives have a fitted effect of over 55% in size
Target sequence (P16050 whole entry, looked up): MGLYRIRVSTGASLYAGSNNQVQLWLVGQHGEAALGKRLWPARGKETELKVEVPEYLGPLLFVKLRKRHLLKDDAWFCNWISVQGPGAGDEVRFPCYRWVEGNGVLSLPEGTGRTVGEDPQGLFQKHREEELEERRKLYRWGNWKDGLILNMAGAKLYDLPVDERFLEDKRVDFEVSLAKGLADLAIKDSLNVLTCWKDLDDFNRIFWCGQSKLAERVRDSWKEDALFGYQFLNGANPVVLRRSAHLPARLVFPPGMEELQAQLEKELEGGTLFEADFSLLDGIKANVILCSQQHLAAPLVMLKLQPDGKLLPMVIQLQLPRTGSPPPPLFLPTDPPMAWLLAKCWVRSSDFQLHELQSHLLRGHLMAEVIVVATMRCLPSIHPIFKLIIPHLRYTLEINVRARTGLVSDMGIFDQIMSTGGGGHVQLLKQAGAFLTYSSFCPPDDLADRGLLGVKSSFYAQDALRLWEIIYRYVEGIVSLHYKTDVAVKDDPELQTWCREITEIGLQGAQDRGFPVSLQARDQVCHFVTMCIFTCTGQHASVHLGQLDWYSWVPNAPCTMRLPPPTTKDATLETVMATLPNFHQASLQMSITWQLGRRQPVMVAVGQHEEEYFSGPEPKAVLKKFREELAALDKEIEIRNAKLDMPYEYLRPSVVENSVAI
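40 nM 15hLO-1 + cpd, 15 min RT; start w/ 50 uM AA (final), 6 min RT; stop/detect w/ 200 uM XO + 300 uM Fe(II) in 50 mM H2SO4, 30 min; A573/A405. Buffer 25 mM Hepes pH 7.5, 0.01% Triton X-100. No-enzyme wells as negative control.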
HEK293 cAMP cs = parental HEK293 cAMP activation (counter-screen); parental HEK293 CNG cAMP sensor, membrane potential fluorescence; Potency, µM (titrated, usually from 57.1 µM), for inactives: at the top dose activation, actives largely listed as activators; hit rate 2.5% among 73,000; AID 938; further: % of control where 0% means no effect; nearly all actives have a fitted effect of over 55% in size
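Parental HEK 293 cells stably expressing a cAMP-gated CNG channel were loaded with membrane potential dye containing 100 uM RO 20-1724 for 60 min. Compound added for 30 min; depolarization read as fluorescence intensity at 590 nm.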
Luciferase inh = blocks Photinus pyralis firefly luciferase activity | P08659 | purified firefly luciferase, luminescence, 8 min | Potency, µM (series often up to 57.1 µM), inactives show top-dose activity change, negative = inhibition, most hits filed as inhibitors | hit rate 2.2% among 72,000; further: on the % scale 0 is the no-effect control and ±100 the full control effect; nearly all actives have a fitted effect of over 40% in size
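Firefly luciferase (PKLight detection mix) with 10 uM ATP in pH 7.2 imidazole buffer (KCl, MgCl2, Tween 20, BSA). Compounds tested across a concentration series (qHTS). Luminescence read after 8 min at ambient temperature.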
Tau filament bind = binds recombinant human tau filaments; recombinant tau filaments, thioflavin S fluorescence, 15 h; filaments grown with octadecylsulfate alongside compound; Potency, µM (doses to about 57.1 µM), for the others: at the top dose activity change, negative = inhibition; hit rate 2% among 71,000;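 further: on the % scale 0 is the no-effect control and ±100 the full control effect; actives lower thioflavin S fluorescence by blocking filaments or displacing dye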
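Read-out: ThS fluorescence, 450 nm excitation/510 nm emission; lower signal marks blocked filament formation or displaced dye. Tau at 1 uM with 30 uM ODS, 10 uM ThS, 5 mM DTT, 100 mM NaCl, 10 mM HEPES pH 7.4; 15 h, 37 C.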
TSHR ag = activates the human thyroid stimulating hormone receptor; hit rate 0.48% among 73,000; P16473; HEK293-CNG-TSHR cells (CNG channel as cAMP sensor), membrane potential dye, cAMP; Potency, µM (titrated, usually from 57.1 µM), for inactives: top-dose activation, usual class: activators; active means well fitted activation curve with a large enough effect in the main read-out, with a control signal flat, not every such curve was filed as active; inconclusive means small, poorly fitted or top-dose-only effect, or a change in a side signal; inactive means no such curve, though single readings can be large or run the other way; % of control where 0% means no effect;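 further: the control signal comes from parental cells without the receptor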
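HEK 293 cells stably expressing TSHR and a modified CNG channel, with CNG-only parental cells as counterscreen, were preloaded 60 min at room temperature with membrane potential dye containing 100 uM RO 20-1724. Compound exposure was 30 min, and depolarization was read as fluorescence at 590 nm.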
Starred values were filed as active, the others as inactive; i = inactive; ? = inconclusive; . = not tested or not shown; ! = not confirmed by another sample; [ ] = another dose, or the depositor's remark. Only some compounds are listed: those with a hit (about 7.8% of all), similar ones and a draw of the others. Unless noted, the call rests on the fitted dose curve; in most records, active means well fitted curve in the direction sought with a large enough effect; inconclusive means small, poorly fitted or top-dose-only effect, or another doubt; inactive means no such curve, though single readings can be large; an effect the other way counts as inactive or inconclusive. Potency means the concentration at half of the fitted maximal effect.

SMILES	PK Bst	15-hLO inh	HEK293 cAMP cs	Luciferase inh	Tau filament bind	TSHR ag
COC(=O)c1ccccc1NC(=O)CN1CCC(n2nnc3cc(F)ccc32)CC1	>57	-3.5%	25.1µM*	0.6%	-4.3%	?
O=C(O)C(S)[C@@H](S)C(=O)O (stereo partly drawn)	.	7.94µM*	.	.	.	.
CCc1cccc(NC(=O)CN2C(=O)NC3(CCCCCCC3)C2=O)c1	>57	2.1%	14.0%	-1.2%	-5.7%	12.6µM*
N#CCCn1c(=O)c(-c2ccccc2)nc2cnc(N3CCNCC3)nc21	.	-5.3%	14.0%	0.4%[11.4 µM]	21.2%	4.7%
COc1ccc(C(c2sc3ncnn3c2O)N2CCN(c3ccccc3F)CC2)cc1OC (stereo not drawn)	.	0.0%	7.8%	10µM*	-6.6%	5.8%
CC(C)Cn1c(=O)c(C(=O)NCc2ccccn2)c(O)c2ccccc21	>57	-20.7%	25.1µM*	3.3%	-2.9%	?
NC(N)=NC(N)=Nc1c(F)c(F)c(F)c(F)c1F	.	1.4%[11.4 µM]	15.2%[11.4 µM]	3.2%[11.4 µM]	7.7%[11.4 µM]	-1.5%[11.4 µM]
COc1cccc(CC(NC(C)=O)C(=O)NC2CCN(c3nc(C)cc(C)c3C#N)CC2)c1 (stereo not drawn)	>57	1.9%	108.7%	2.1%	11.5%	-10.2%
O=C1CC(N2CCN(C3CCc4ccccc4C3)CC2)C(=O)N1c1ccccc1 (stereo not drawn)	.	-2.5%	25.1µM*	0.6%	14.6%	?
COc1ccc2cc(S(=O)(=O)N3CCCCC3)ccc2c1S(=O)(=O)N1CCCCC1	>57	-2.0%	12.1%	1.1%	-2.6%	4.7%
CC(=O)O[C@H]1C[C@H]2CC[C@@H]3[C@@H](CC[C@]4(C)[C@H](OC(C)=O)[C@H]([N+]5(C)CCCCC5)C[C@@H]34)[C@]2(C)C[C@H]1[N+]1(C)CCCCC1	.	7.7%[25.6 µM]	9.6%[25.6 µM]	3.1%[25.5 µM]	14.6%[25.6 µM]	20.9%[25.6 µM]
O=C(CSc1nnc2sc3ccccc3n12)c1ccco1	i	-4.3%	-8.0%	15.8µM*	-13.7%	3.9%
CCN1C(=O)[C@@H]2[C@H]3C(=CC[C@@H]2C1=O)C1(OCCCO1)[C@H]1O[C@@H]1[C@H]3O	.	?	-2.8%[11.4 µM]	-2.0%[11.4 µM]	.	2.4%[11.4 µM]
CCOC(=O)C1CCCN(c2ccc(NC(=O)c3snc4c(=O)[nH]cnc34)cc2)C1 (stereo not drawn)	>57	11.5%	-12.5%	-9.5%	15.8µM*	-11.1%
Cc1ccc(S(=O)(=O)Nc2ccccc2C(=O)O)c(C)c1	.	-5.0%	-3.1%	.	.	2.0%
CCN1CCCC1CNC(=O)c1nn(-c2ccc(C)cc2)c(=O)c2c1c1ccccc1n2C (stereo not drawn)	>57	-7.3%	-37.8%	1.7%	34.9%	?
C=C1C(=O)O[C@H]2C[C@@]3(C)CCCC(=C)[C@@H]3C[C@H]12	.	.	1.8%	-6.5%[11.4 µM]	-9.6%	1.8%
COc1ccc(-c2nnc(CSc3nc4ccccc4c(=O)n3CC(C)C)o2)cc1OC	>57	-9.9%	7.94µM*	0.3%	19.5%	?
Cc1ccc(-n2ncc3c(NCCCn4ccnc4)ncnc32)c(C)c1	.	25.9%	1.58µM*	0.2%	-14.9%	?
c1ccc(CCc2nn3c(Cn4cnc5ccccc54)nnc3s2)cc1	>57	-21.4%	?	0.0%	?	?
Cc1nc2ccccc2c(=O)n1/N=C/c1ccc(N(C)C)cc1	>57	0.8%	1.3%	-4.0%	6.4%	0.2%
Cc1cc(NC(=O)c2cnn3c(C(F)(F)F)cc(-c4ccccc4)nc23)no1	>57	-3.7%	-28.6%	0.9%	3.16µM*	-52.2%
O=C(c1cc2ccccc2cc1OCC(O)CN1CCCCC1)N1CCCCC1 (stereo not drawn)	.	-11.4%	?	2.8%	-18.2%	?
CCCCCCn1c(C(C)O)nc2ccccc21 (stereo not drawn)	>25.6	.	.	2.8%[25.5 µM]	.	.
Oc1cccc(C=NCc2ccccc2)c1O	.	5.01µM*	12.4%	.	.	-3.6%
SMILES	PK Bst	15-hLO inh	HEK293 cAMP cs	Luciferase inh	Tau filament bind	TSHR ag
COc1ccccc1-c1ccc(NC2CCCCC2)nn1	.	-6.0%	?	12.6µM*	-5.6%	?
COc1ccc(CNC(=O)Nc2cccs2)cc1OC	>57	-27.5%	0.8%	0.7%	2.0%	1.1%
CCOc1ccc2nc(C(C)O)[nH]c2c1 (stereo not drawn)	>57	-5.6%	0.6%	-3.5%	-19.7%	4.9%
CCc1c2c(nc3ccc(OC)cc13)COC2	.	.	11.2%	.	-3.5%	25.3%
CCCCCn1c(=O)[nH]c2cc(C(=O)NCCN(CC)CC)ccc2c1=O	>57	7.5%	4.7%	-1.6%	-0.8%	-0.1%
C=C(C)Cn1c(CCCNC(=O)CCC)nc2ccccc21	>57	-1.8%	6.3%	1.9%	-9.5%	-1.0%[11.4 µM]

Compound activity as filed in PubChem BioAssay.
